# Bioassay records from PubChem BioAssay.
# HGIII-sPLA2 inh – Blocks human group III sPLA2 activity; QFRET BODIPY PC-A2 liposome hydrolysis, fluorescence; Q9NZ20; 370,000 tested, 0.56% active; inhibition, % at 12.2 µM;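 active means inhibition above mean plus 3 SD of compounds lying within the high and low control bounds, cut at about 19% in these data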;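 further: 0% = median of test compound wells and 100% = no enzyme DMSO wells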
# Target sequence (Q9NZ20 whole entry, looked up): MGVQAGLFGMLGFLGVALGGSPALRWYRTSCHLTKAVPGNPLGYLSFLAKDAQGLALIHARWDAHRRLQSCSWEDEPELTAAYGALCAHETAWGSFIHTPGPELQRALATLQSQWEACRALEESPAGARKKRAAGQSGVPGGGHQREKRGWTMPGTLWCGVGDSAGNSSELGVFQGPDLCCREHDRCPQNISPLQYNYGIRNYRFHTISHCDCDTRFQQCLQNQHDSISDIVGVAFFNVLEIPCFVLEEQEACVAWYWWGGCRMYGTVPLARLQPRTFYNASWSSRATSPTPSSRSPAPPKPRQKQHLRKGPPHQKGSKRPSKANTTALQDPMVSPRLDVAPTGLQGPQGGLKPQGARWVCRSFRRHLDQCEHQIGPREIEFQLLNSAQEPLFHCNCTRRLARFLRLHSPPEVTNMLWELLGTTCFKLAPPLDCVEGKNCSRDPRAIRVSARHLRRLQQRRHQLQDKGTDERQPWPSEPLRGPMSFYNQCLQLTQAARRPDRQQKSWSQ
# rCAG binder – r(CAG) repeat RNA binding; inhibition, % at 3 µM; 370,000 tested, 1.3% active; TO-PRO-1 dye displacement fluorescence; AID 651821;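 active means inhibition above the plate cutoff, the mean of all test compounds on that plate plus 3 SD, cut at about 35% in these data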;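 further: 0% = DMSO alone and 100% = 100 µM mitoxantrone as full dye displacement; higher means more dye released from RNA so lower well fluorescence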
# PG9 binder – binds the HIV-1 gp120 antibody PG9. TR-FRET gp120-PG9 antibody binding. inhibition, % at 6.7 µM. 360,000 tested, 0.43% active; in the data active means inhibition above about 8.5%
# MsrA inhibitor – bovine MsrA inhibition; purified bovine MsrA, absorbance read-out; inhibition, % at 15.5 µM; 360,000 tested, 0.75% active; in the data active means inhibition above about 4.5%;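 further: 0% = vehicle wells with enzyme and 100% = reference inhibitor wells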
# bovine MsrA act – activates bovine MsrA enzyme; purified bovine MsrA, absorbance read-out; activation, % at 10.6 µM; 360,000 tested, 0.3% active; in the data active means activation above about 7.5%;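 further: 0% = vehicle and 100% = reference activator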
# rCAG binder conf – r(CAG) RNA repeat binding, confirmation. TO-PRO-1 dye displacement fluorescence. shares compounds with rCAG binder. inhibition, % at 3 µM. 4,300 tested, 70% active;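 active means inhibition above a per-plate cutoff, the mean inhibition of sample wells plus 3 SD, cut at about 35% in these data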;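 further: loss of TO-PRO-1 fluorescence as compound displaces dye from 1x1 AA loop RNA; 0% = DMSO only wells and 100% = 100 µM mitoxantrone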
# DNA CAG counter – counter-screen for rCAG RNA binders: DNA CAG dye complex inhibitors | inhibition, % at 3 µM | 4,300 tested, 94% active | shares compounds with rCAG binder | d(CAG) DNA oligo TO-PRO-1 dye displacement, fluorescence;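 active means inhibition above its plate's cutoff, the mean test-well inhibition plus 3 SD, cut at about 4.8% in these data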;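 further: 0% = DNA dye mix with DMSO and 100% = 100 µM mitoxantrone; hits displace the dye from DNA and so lower well fluorescence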
# dCAG dye DR – disrupts DNA CAG TO-PRO-1 complex in dose response; AID 686960; DNA CAG/GTC duplex TO-PRO-1 dye displacement fluorescence; IC50, µM; shares compounds with rCAG binder; 250 tested, 20% active; in the data active means IC50 below about 10 µM
# * = called active by the depositor; i = inactive; / = no result given. Compounds with a hit are over-represented: about 3.2% of the library has one in this group of screens.
SMILES,HGIII-sPLA2 inh,rCAG binder,PG9 binder,MsrA inhibitor,bovine MsrA act,rCAG binder conf,DNA CAG counter,others
O=C1/C(=C\c2cc([N+](=O)[O-])ccc2O)SC(=S)N1Cc1ccc(Cl)cc1,-16,54*,3,-2,-1,87*,74*,
CN(C)S(=O)(=O)c1cccc(NC(=O)c2c[nH]c3ccccc23)c1,-13,12,1,3,2,/,/,
CCOc1cc(/C=N/N=C2/NC(=O)C(CC(=O)O)S2)ccc1OCc1ccc(Cl)cc1 (stereo not given),-20,60*,0,3,-7,40*,10*,
O=C(CS(=O)(=O)c1ccccc1)CS(=O)(=O)c1ccccc1,-26,53*,-3,0,/,2,1,
COC(=O)[C@]12C[C@H](CC(=O)NCc3ccc(C)o3)C(=O)N(Cc3ccc4c(c3)OCO4)C1=C[C@H](C(C)(C)C)O[C@@H]2C,-18,1,0,0,/,/,/,
Clc1ccc(-c2nc3ccc(Br)cn3c2Cc2cccc(Cl)c2)cc1,-25,38*,5,0,-5,32,9.2*,
O=C(CSc1nc(O)c(Cc2ccccc2)c(=O)[nH]1)Nc1nnc(SCc2ccccc2)s1,-8,53*,-1,0,-4,28,7.5*,
COc1ccc(S[C@]2(C(=O)NCC(C)C)CC(=O)N[C@@H]2c2ccc(OC)cc2)cc1,-2,0,/,/,/,/,/,
CCOC(=O)c1c(NC(=O)c2ccccc2C(=O)O)sc2c1CCCC2,0,55*,0,2,-3,46*,16*,
CC(C)C(=O)NC(c1ccco1)c1ccc2cccnc2c1O (stereo not given),12,5,1,0,-3,/,/,
Cc1ccc(S(=O)(=O)Oc2ccc(C3C4=C(CCCC4=O)N(CCC(=O)O)C4=C3C(=O)CCC4)cc2Cl)cc1,-1,36*,1,1,-3,37*,11*,
COC(=O)C[C@@H]1CC[C@H]2[C@H](COc3ccc(NC(=O)Nc4ccc(Cl)cc4)cc3C(=O)N2C)O1,-19,5,/,/,/,/,/,
COc1cccc(/C=C/C(=O)c2ccc(NS(=O)(=O)c3ccc(C)cc3)cc2)c1,-50,35*,-1,4,-8,62*,21*,
CCN(CC)C(=O)CC[C@@H]1CC[C@]2(CCCN(C(=O)c3cccnc3)C2)O1,4,-1,/,/,/,/,/,
Nc1nnc2cc(Br)ccc2n1,-5,-1,-1,0,-4,/,/,
[N-]=C=C1C(=S)NC(=O)[C@H]([n+]2ccccc2)[C@H]1c1ccc(Cl)cc1,-11,44*,9,0,-1,64*,28*,
CCOc1ccc(Oc2ccc(NS(=O)(=O)c3ccc(CCC(=O)O)cc3)cc2)cc1,-18,43*,0,0,-7,38*,11*,
C=CCN1C(C(=O)OC)CN(Cc2cn(Cc3ccc(F)cc3)nn2)CCS1(=O)=O (stereo not given),5,2,/,/,/,/,/,
CCOC(=O)CSc1nc2c(sc(=S)n2-c2ccc(CC)cc2)c(=O)[nH]1,-32,60*,-2,3,0,65*,26*,
COC(=O)CSc1nnc(-c2ccc(NS(=O)(=O)c3c(C(C)C)cc(C(C)C)cc3C(C)C)cc2)o1,-52,22,/,/,/,/,/,
O=C(CCc1ccccc1)N[C@H]1[C@@H](OC(=O)c2cccnc2)CCC[C@@]12C(=O)N(Cc1ccccc1)c1ccccc12,-2,10,/,/,/,/,/,
COC(=O)Nc1nnc(/C=C/c2ccccc2)s1,2,7,-2,3,-4,/,/,
CCC(Sc1nccn1C)C(=O)Nc1nnc(C)s1 (stereo not given),4,2,1,0,-1,/,/,
N#Cc1c(-c2ccccc2)cc(-c2ccccc2)nc1SCC(=O)NCC(=O)O,-16,41*,2,2,-4,37*,10*,
COc1ccc(/C=C2\SC(=S)N(C(Cc3ccccc3)C(=O)O)C2=O)cc1 (stereo not given),-28,65*,-2,0,-4,71*,34*,dCAG dye DR=i
SMILES,HGIII-sPLA2 inh,rCAG binder,PG9 binder,MsrA inhibitor,bovine MsrA act,rCAG binder conf,DNA CAG counter,others
O=C(Nc1cc(S(=O)(=O)N2CCOCC2)ccc1O)c1ccc(NS(=O)(=O)c2ccc(Cl)s2)cc1,-19,64*,2,3,-7,42*,12*,
O=C(O)c1ccc(C=C(c2nc3ccccc3s2)c2nc3ccccc3s2)cc1,-8,12,-1,1,-6,/,/,
COc1ccc2[nH]c(O)c(N=NC(=O)c3ccc(NS(=O)(=O)c4cccs4)cc3)c2c1,-5,36*,0,1,-3,57*,25*,
O=C(O)c1ccccc1-c1ccccc1C(=O)Nc1ccc(-c2nc3cc(Cl)ccc3o2)cc1,-53,71*,1,4,-2,85*,54*,
CC(=O)Nc1ccc(OCC(C)CN2CCC(C(O)(c3ccccc3)c3ccccc3)CC2)cc1 (stereo not given),-42,3,/,/,/,/,/,
CCOC(=O)c1c(NC(=O)C(C)Sc2nnc(C)c(=O)[nH]2)sc2c1CCCC2 (stereo not given),-8,69*,0,1,-4,66*,30*,
CCCCNC(=O)c1ccc2nc(-c3ccco3)c(-c3ccco3)nc2c1,7,62*,0,1,-5,20,5.8*,
CCCNC(=O)C1(C)CCCN(Cc2c3ccccc3nn2C)C1 (stereo not given),2,1,0,0,7,/,/,
COc1cccc(/C=C2\SC(=S)N(CCCC(=O)Nc3ccc(C(=O)O)cc3)C2=O)c1,-5,69*,-4,0,-3,61*,22*,
O=C(CSc1nc2ccccc2n1Cc1ccc(Cl)cc1)N/N=C/c1ccccc1C(=O)O,-11,53*,0,1,-2,56*,18*,
Cc1ccc(CNC(=O)OC(C)(C)C)c(/C=C/S(=O)(=O)NCCc2ccccc2)c1,4,2,/,/,/,/,/,
CC(C)N(C(=O)[C@H]1CC(CC(=O)NCc2cccc(C(F)(F)F)c2)C(=O)N2CCc3c([nH]c4ccccc34)[C@]12C)C(C)C (stereo not given in full),2,0,0,2,1,/,/,
CC(NC(=O)[C@H](C)N1C(=O)N2CCc3c([nH]c4ccccc34)[C@@]2(C)C1=O)c1ccccc1 (stereo not given in full),-37,-5,-1,0,-3,/,/,
COc1cc(/C=C2/SC(=S)N(Cc3ccccc3)C2=O)ccc1O,-8,55*,-3,2,-8,35*,18*,
O=C(O)c1cccc(-n2c(O)c(C=C3N=c4ccccc4=N3)sc2=S)c1,-14,81*,-2,1,-4,64*,22*,
CCc1noc(C)c1C(=O)N1CCN(CC(=O)OC)CC1,6,1,/,/,/,/,/,
CC(=O)OCC1OC(n2c(-c3ccc(Cl)cc3)ccc(C#N)c2=S)C(OC(C)=O)C(OC(C)=O)C1OC(C)=O (stereo not given),0,11,2,0,-2,/,/,
